Measured values taken from PMC4336329 (PLoS ONE, 2015).
In all, about 310,000 compounds went through this assay and about 14,000 (4.5%) showed an effect of 50% or more. The effect is printed as a negative number. The sample as a whole holds a higher share of strong results than the screen did.

These compounds were tested against human ether-à-go-go-related gene (hERG) potassium channel (human, UniProt Q12809) (assay: primary screen, population patch clamp on CHO cells stably expressing hERG; higher = less effect of the substance).
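Further: peak tail current of the secondary pulse compared with the same well before compound.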

Chain of human ether-à-go-go-related gene (hERG) potassium channel (Q12809 whole entry, looked up): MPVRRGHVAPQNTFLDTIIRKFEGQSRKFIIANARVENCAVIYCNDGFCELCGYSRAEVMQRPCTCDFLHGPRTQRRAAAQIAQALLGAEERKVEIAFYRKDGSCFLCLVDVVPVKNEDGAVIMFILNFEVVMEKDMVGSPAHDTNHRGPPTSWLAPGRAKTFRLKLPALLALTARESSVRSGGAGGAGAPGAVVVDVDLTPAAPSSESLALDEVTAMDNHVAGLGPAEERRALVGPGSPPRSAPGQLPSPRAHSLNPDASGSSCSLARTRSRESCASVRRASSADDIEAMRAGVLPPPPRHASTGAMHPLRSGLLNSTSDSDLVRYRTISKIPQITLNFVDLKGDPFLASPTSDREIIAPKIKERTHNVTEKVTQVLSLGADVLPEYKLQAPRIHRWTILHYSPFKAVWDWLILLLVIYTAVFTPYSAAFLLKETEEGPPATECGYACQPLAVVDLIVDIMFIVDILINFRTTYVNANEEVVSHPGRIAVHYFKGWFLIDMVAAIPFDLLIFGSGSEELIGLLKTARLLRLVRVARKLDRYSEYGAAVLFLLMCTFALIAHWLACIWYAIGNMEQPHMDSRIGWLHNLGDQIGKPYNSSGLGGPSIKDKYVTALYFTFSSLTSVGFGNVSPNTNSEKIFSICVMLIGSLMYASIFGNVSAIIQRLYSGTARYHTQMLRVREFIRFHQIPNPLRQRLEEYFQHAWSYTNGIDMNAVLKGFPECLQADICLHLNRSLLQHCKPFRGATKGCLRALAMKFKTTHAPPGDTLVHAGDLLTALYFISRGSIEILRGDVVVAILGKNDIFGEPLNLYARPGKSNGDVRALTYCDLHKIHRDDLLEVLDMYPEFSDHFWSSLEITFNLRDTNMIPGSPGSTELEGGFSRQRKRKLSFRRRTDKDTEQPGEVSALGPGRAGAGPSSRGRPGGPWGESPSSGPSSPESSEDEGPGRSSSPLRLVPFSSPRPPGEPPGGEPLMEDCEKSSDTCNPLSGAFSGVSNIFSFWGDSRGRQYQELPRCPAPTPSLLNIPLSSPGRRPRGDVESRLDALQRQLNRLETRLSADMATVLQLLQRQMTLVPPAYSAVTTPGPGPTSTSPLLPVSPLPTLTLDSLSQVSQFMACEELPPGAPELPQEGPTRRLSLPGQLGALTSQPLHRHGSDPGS

| Compound | hERG current change (%, negative = inhibition) at 10uM [%] |
| --- | --- |
| O=C(Nc1ccccc1)OCCOc1cccc(Br)c1 | 1.49 |
| CCCC(c1nnnn1C(C)(C)CC)N1CCN(C(=O)c2ccco2)CC1.Cl (stereo not drawn) | -54 |
| O=C(Nc1nc(-c2ccco2)c(-c2ccco2)s1)c1cnccn1 | 3.8 |
| COc1cc(SC)ccc1C(=O)N1CCN(S(=O)(=O)/C=C/c2ccccc2)CC1 | -56.5 |
| COc1ccc(C2CC(c3cccs3)=NN2c2ccc(F)cc2)cc1OC (stereo not drawn) | 26.6 |
| Cc1cc(NC(=O)CSc2cc(Cl)ccc2Cl)n(-c2ccccc2)n1 | -20.2 |
| COc1ccccc1NC(=O)Cn1cnc2c(nc3n2CCCCC3)c1=O | -11.4 |
| Cc1csc(CN(C)C(=O)CC2C(=O)NCCN2Cc2ccc(F)c(F)c2)n1 (stereo not drawn) | 6.02 |
| Cc1cccc(-c2nc(CN3CCCC(C(=O)NC4CCCCCC4)C3)c(C)o2)c1 (stereo not drawn) | -69.8 |
| CCNc1nc(NCC)nc(N(C#N)CCOc2ccccc2)n1 | -55.1 |
| CC(=O)N1CCN(C(=O)c2cccc(S(=O)(=O)N3CCN(c4ccc(F)cc4)CC3)c2)CC1 | -20.1 |
| COc1ccc(C2CC(=O)C=C(NCc3ccc4c(c3)OCO4)C2)cc1 (stereo not drawn) | -73.1 |
| COc1cccc(CN(C(=O)c2cccc(OC)c2)C2CCS(=O)(=O)C2)c1 (stereo not drawn) | -7.02 |
| CN(Cc1ccccc1)S(=O)(=O)c1ccc(OCC(=O)NCc2cccnc2)cc1 | 0.509 |
| CCN(C(=O)CSc1nc2ccccc2c(=O)n1-c1cccc(C)c1)C1CCS(=O)(=O)C1 (stereo not drawn) | -14.9 |
| O=C1c2ccccc2NC(c2c(Cl)cccc2Cl)N1Cc1ccccc1 (stereo not drawn) | 7.98 |
| Cn1c(=O)c2sccc2n2c(CCCC(=O)NCc3ccco3)nnc12 | -1.92 |
| Cc1ccc(C(=O)N2CCN(c3ccc([N+](=O)[O-])cc3-n3cccc3)CC2)cc1 | -56.4 |
| O=C1c2ccccc2COc2ccc(O)cc21 | 10.9 |
| Cc1cc(C)nc(N(C#N)Cc2ccc(Br)cc2)n1 | 4.33 |
| COc1ccccc1CC(=O)Nc1c[nH]c(=O)[nH]c1=O | 38.8 |

| Compound | hERG current change (%, negative = inhibition) at 10uM [%] |
| --- | --- |
| COc1ccc(S(=O)(=O)N2CCOCC2)cc1C(=O)Nc1cc(C)on1 | 2.19 |
| CON=C1CCN(c2ncc(C(F)(F)F)cc2Cl)CC1 | -5.78 |
| COc1ccccc1-n1c(CCC(=O)O)ccc1-c1ccccc1 | -12.9 |
| CC(=O)Nc1cccc(NC(=O)CSc2nc(=O)n(CCCN3CCOCC3)c3c2CCC3)c1 | 0.499 |
| COC(=O)CN1C(C)=Nc2ccc(C)cc2C1c1ccccc1 (stereo not drawn) | -43.1 |
| CN(C)c1ccc(P(=O)(Nc2ccc([N+](=O)[O-])cc2)N2CCOCC2)c(NC(=O)c2cccs2)c1 (stereo not drawn) | 16.9 |
| CCOc1ccccc1C(=O)NC1CCN(CC(=O)Nc2cc(OC)ccc2OC)CC1 | -77.2 |
| Cc1c(N2C(=O)c3ccc(Br)cc3C2=O)c(=O)n(-c2ccccc2)n1C | 3.45 |
| O=C(O)C1CCN(C(=O)OCc2ccccc2)CC1 | 13.8 |
| CC(=O)c1ccn(S(=O)(=O)c2ccc(Cl)cc2)c1 | 6.57 |
| CCc1ccccc1NC(=O)NC(C)c1ccc2c(c1)OCO2 (stereo not drawn) | 14 |
| Cc1cc2c(=O)n(Cc3ccco3)c(SCC(=O)NCc3ccco3)nc2s1 | -35.8 |
| COc1cccc(C(=O)N/N=C/c2ccc(OC3CSC3)cc2)c1 | 5.4 |
| O=C(Nc1ccccc1F)C(=O)c1cn(CC(=O)N2CCCCC2)c2ccccc12 | 13.8 |
| Cl.O=C(c1ccco1)N1CCN(C/C=C/c2ccccc2)CC1 | -38 |
| O=S(=O)(c1cc(Cl)ccc1Cl)N1CCN(Cc2ccco2)CC1 | -54.1 |
| COC(=O)CN1C(=O)[C@@H]2[C@H](C1=O)[C@@H]1CC(C(=O)OC)=C[C@@H](C(=O)OC)[C@@H]3C1=C(C(=O)[C@@]3(C)NC(=O)c1ccccc1)[C@@H]2C | -2.29 |
| Cc1cccc2cc(COC(=O)C(C)C)c(=O)[nH]c12 | -69.3 |
| CCc1cc(=O)oc2cc3occ(-c4ccc(OC)c(F)c4)c3cc12 | 2 |
| CC(NC(=O)COC(=O)CCNC(=O)c1ccco1)C12CC3CC(CC(C3)C1)C2 (stereo not drawn) | 0.656 |
| Cc1nnc2ccc(-c3ccc(NS(C)(=O)=O)cc3)nn12 | -16 |
